TDP1 cell CPT – growth inhibition of DT40 Tdp1-/-;hTDP1 cells with camptothecin (screen for TDP1 inhibitors); hit rate 12% among 420,000; AID 686979; chicken DT40 Tdp1-/-;hTDP1 cells + 20 nM CPT, ATP luminescence, 48 h; Potency, µM (doses to about 46.2 µM), inactives show top-dose activity change, negative = growth inhibition, actives largely listed as inhibitors; further: nearly all actives have a fitted effect of over 55% in size
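Chicken DT40 Tdp1-/- cells stably complemented with human TDP1 were seeded at 400 cells/well in medium containing 20 nM camptothecin, exposed to pin-transferred compounds, and grown at 37 °C for at least 48 hr. Viability was read as ATP luminescence.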
KB-3-1 cytotox – KB-3-1 parental cell cytotoxicity; hit rate 1.4% among 400,000; Potency, µM (titrated, usually from 46.1 µM), usual class: cytotoxic; AID 1347075; KB-3-1 viability, CellTiter-Glo ATP luminescence, 72 h; further: nearly all actives have a fitted effect of over 60% in size
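Screening of KB-3-1 cells (DMEM, 10% FBS, phenol-red free) ran from lowest to highest compound concentration; after 72 h at 37 °C viability was read luminescently and curves fitted.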
HT1080-NT tox – kills 2HG-producing HT-1080-NT fibrosarcoma cells. HT-1080-NT fibrosarcoma viability, CellTiter-Glo ATP luminescence, 48 h. Potency, µM (highest dose often 46.1 µM), without a hit: at the top dose activity, negative = less viability, actives largely listed as cytotoxic. hit rate 1.6% among 360,000. AID 686970;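 further: NT is the 2HG producing partner of a matched IDH1 knockdown line; 0% = DMSO-treated cells and -100% = media-only wells without cells; nearly all actives have a fitted effect of over 55% in size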
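HT-1080-NT fibrosarcoma cells (2HG-overproducing), 750 cells/well in RPMI with 5% FBS, dosed after 2 h and incubated 48 h at 37C. CellTiter-Glo luminescence normalized to DMSO and no-cell wells; concentration-response curves fitted and classed.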
HT1080 IDH1KD tx – HT-1080 IDH1 knockdown cell toxicity (counter line); HT-1080 IDH1 knockdown viability, ATP luminescence, 48 h; Potency, µM (series often up to 46.1 µM), without a hit: top-dose activity, negative = toxicity, hits mostly cytotoxic; hit rate 2% among 360,000;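 further: 0% = DMSO wells and -100% = cell-free medium wells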
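Using the IDH1-knockdown HT-1080 line run in the same batch and compound series as the NT line, viability after 48 h at 37 °C was determined by CellTiter-Glo luminescence and expressed as % activity.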
TDP1 cell noCPT – qHTS for Inhibitors of human tyrosyl-DNA phosphodiesterase 1 (TDP1): qHTS in cells in absence of CPT. Potency, µM (highest dose often 46.2 µM), for the others: at the top dose activity change, negative = growth inhibition, most hits filed as inhibitors. hit rate 15% among 420,000. AID 686978, 2013. DT40 Tdp1-/- hTDP1 cells, no CPT, ATP luminescence, 48 h; further: nearly all actives have a fitted effect of over 55% in size
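Readout: luminescence from CellTiter-Glo after 30 min in the dark at RT. Cells: DT40 Tdp1-/- with stable hTDP1, 400/well. Exposure: compounds alone, ≥48 hr, 37 °C.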
KB-V1 MDR tox – KB-V1 MDR subline cytotoxicity | KB-V1 MDR cells viability, CellTiter-Glo, 72 h | Potency, µM (doses to about 46.1 µM), actives largely listed as cytotoxic | hit rate 3.4% among 400,000 | AID 1347076; further: nearly all actives have a fitted effect of over 60% in size
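KB-V1 cells (P-gp-expressing MDR subline of KB-3-1) in phenol-red-free DMEM with 10% FBS were exposed to library compounds over a concentration series for 72 h at 37 degrees C. Viability read by CellTiter-Glo luminescence; concentration-effect curves fitted after normalization.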
* marks the source's active call; other numbers are inactive results; i = inactive; ? = inconclusive; . = not tested or not shown; [ ] = remark or other dose. This is a sample that favours compounds with a hit; in the whole collection about 19% have one here. The call rests on the fitted dose curve; in most records, active means well fitted curve in the direction sought with a large enough effect; inconclusive means small, poorly fitted or top-dose-only effect, or another doubt; inactive means no such curve, though single readings can be large; an effect the other way counts as inactive or inconclusive. Unless noted, on the % scale 0 is the no-effect control and ±100 the full control effect; potency means the concentration at half of the fitted maximal effect.

SMILES	TDP1 cell CPT	KB-3-1 cytotox	HT1080-NT tox	HT1080 IDH1KD tx	TDP1 cell noCPT	KB-V1 MDR tox
CCC(CC)NC(=O)CON=C1c2ccccc2-c2ccccc21	21µM*	i	-28%	-22%	16µM*	23µM*
CC1=C(C(=O)OCc2ccc(C)cc2)C(c2ccccc2C(F)(F)F)CC(=O)N1 (centres undefined)	23µM*	i	.	.	21µM*	?
COc1ccc(/C=C/C(=O)Nc2ccc(N3CCOCC3)cc2)cc1	5%	i	10%	-10%	?	i
CCCc1nnc(NC(=O)Cc2coc3cc(C)cc(C)c23)s1	-18%	i	.	.	-23%	i
Cc1ccc(Cl)cc1N1CCN(C(=O)c2cn(C)c3ccc(S(=O)(=O)N4CCCCC4)cc3c2=O)CC1	9%	i	.	.	6%	i
O=C(Cn1nc(CNc2ccc(Cl)cc2)[n+]2c1CCCCC2)c1ccccc1	5.2µM*	?	-18%	-14%	8.2µM*	?
N#C/C(=C/c1ccc(N2CCCCC2)o1)C(=O)Nc1ccc(Cl)cc1	?	i	5%	12%	?	i
CCc1nc2nc(C)cc(Nc3ccc(OC)cc3)n2n1	?	i	.	.	-6%	i
CCn1cc(C(=O)NCCCN(CC(C)C)CC(C)C)c(=O)c2cc(S(=O)(=O)N3CCc4ccccc4C3)ccc21	8%	i	.	.	-10%	?
Cc1cc(Cl)ccc1OCCCC(=O)NNC(=O)c1ccccc1O	?	?	?	?	23µM*	i
Cc1c(Cl)c([N+](=O)[O-])nn1Cc1ccc(C(=O)Nc2ccc(Cl)cn2)o1	-48%	i	0%	-14%	?	3.7µM*
O=C(N=Nc1c(O)[nH]c2ccc(Br)cc12)c1ccccc1-n1cccc1	4.6µM*	5.2µM*	2.8µM*	2.2µM*	2.6µM*	3.3µM*
Cc1nnc(SC2CC(=O)N(c3ccccc3)C2=O)s1 (centres undefined)	3.7µM*	i	17%	22%	21µM*	?
COc1ccc2c(c1)c(C(=O)CN1CCOCC1)c(C)n2C	-1%	i	9%	8%	-22%	i
Cc1ccc(-c2noc(CCC(=O)NCCN3CCOCC3)n2)cc1	15%	i	8%	6%	-2%	i
Cc1cc(NC(=O)CSc2nc(C)c(C)n2CC(C)C)no1	-25%	i	-2%	-9%	?	i
COc1ccc(S(=O)(=O)Nc2ccccc2OC)cc1NC(=O)CC1CC2CCC1C2 (centres undefined)	?	i	-12%	-9%	16µM*	21µM*
CCN(C(=O)c1ccc(C(=O)N(CC)c2ccccc2C)cc1)c1ccccc1C	?	i	.	.	16µM*	i
CCN(C(=O)CCn1cnc2onc(-c3ccc(F)cc3)c2c1=O)c1ccc(OC)cc1	16µM*	?	.	.	18µM*	i
CC(C(=O)O)c1ccc2c(c1)Cc1cccnc1O2 (centres undefined)	-9%	.	.	.	?	.
COc1ccc(NC(=O)C2(C)CCN2C(=O)Cc2ccccc2)cc1OC (centres undefined)	?	i	19%	?	?	i
Cc1onc(-c2ccccc2Cl)c1C(=O)Nc1sc2c(c1C#N)CCC2	-28%	i	-16%	-21%	-22%	?
CCc1ccc(CNCc2c(C(=O)O)n(Cc3cccc(F)c3)c3cc(OC)ccc23)cc1	23µM*	i	.	.	21µM*	i
CN(C)c1ccc(NC(=O)Cn2cc(S(=O)(=O)Cc3cccc(Cl)c3)c3ccccc32)cc1	?	i	.	.	?	i
CCN(CC)CCN(Cc1cc2ccc(C)c(C)c2[nH]c1=O)C(=S)NCc1ccco1	?	?	-19%	-21%	?	i
SMILES	TDP1 cell CPT	KB-3-1 cytotox	HT1080-NT tox	HT1080 IDH1KD tx	TDP1 cell noCPT	KB-V1 MDR tox
C[C@@H]1CN(Cc2ccc3c(c2)CN(Cc2cccc4c2OCO4)CCO3)C[C@H](C)O1	13%[9.04 µM]	.	.	.	-14%	.
COc1ccccc1NC(=O)CSc1nc2c(oc3ccccc32)c(=O)n1-c1ccc(C)cc1	18µM*	i	.	.	8.2µM*	?
O=C(c1ccc2c(=O)n3c(nc2c1)CCCCC3)N1CCN(c2ccc([N+](=O)[O-])cc2)CC1	?	i	8%	13%	?	i
COCCNC(=S)N1CCN(c2cccc(C)c2C)CC1	-1%	i	-12%	-23%	-25%	21µM*
COc1cc(NC(=O)CC(C)S(=O)(=O)c2cc3c4c(c2)CCN4C(=O)CC3)cc(OC)c1 (centres undefined)	-18%	i	.	.	-9%	?
COc1ccc(CC2(CO)CCN(Cc3ccc(OC(F)(F)F)cc3)CC2)cc1	?	?	?	-21%	18µM*	i
CCOC(=O)N1CCN(C(=O)c2cc3n(n2)C(C(F)(F)F)CC(c2ccc4c(c2)OCO4)N3)CC1 (centres undefined)	?	i	6%	4%	15µM*	i
COc1ccc(N(CC(=O)N2CCN(c3cccc(C)c3C)CC2)S(=O)(=O)c2c(C)noc2C)cc1	21µM*	?	-11%	-12%	16µM*	i
CCn1c2ccccc2c2nnc(SC3CCOC3=O)nc21 (centres undefined)	-17%	.	-4%	10%	-10%	.
COc1ccc(NC(=S)Nc2cccc3cnccc23)cc1	0%	i	4%	1%	-13%	i
Cc1ccc(C)c(S(=O)(=O)Nc2ccccc2C(=O)Nc2cc(C)on2)c1	16µM*	?	?	?	?	i
COCc1ccc(CN2CCC(n3nccc3NC(=O)CCCc3ccccc3)CC2)o1	1%	?	20%	6%	6%	i
CCC(C(=O)Nc1ccccc1OC)n1c(C(=O)OC)cc2ccsc21 (centres undefined)	21µM*	i	.	.	?	i
Cc1cccc(OCCOC(=O)c2c(-c3ccccc3)noc2C)c1	?	?	?	?	23µM*	?
CCOC(=O)c1nn(-c2ccccc2C)c2nc(-c3ccc(C)cc3)c(C#N)c(=O)n12	?	i	-3%	-10%	?	i
Cn1c(SCC(=O)NCCc2ccccc2)ncc(C(=O)Nc2ccccc2)c1=O	?	i	-1%	1%	13µM*	i
COc1ccc(CNC(=O)CCc2c(C)c3cc4c(C)coc4cc3oc2=O)cc1	?	i	.	.	15µM*	i
O=C(CN1CCC(NC(=O)c2ccccc2)CC1)NCc1ccccc1F	4%	i	-4%	-4%	-2%	i
